LMNA splice mod – changes lamin A minigene splicing in HeLa cells; Potency, µM (doses to about 46.1 µM), most hits filed as inhibitors; hit rate 0.01% among 200,000; HeLa LMNA splicing GFP/RFP minigene ratio, 48 h; active = well fitted inhibition curve with a large enough effect in the signal ratio, with a control signal flat, not every such curve was filed as active; inconclusive = small, poorly fitted or top-dose-only effect, or effect the other way, or a change in a side signal; the % refers to the signal ratio
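S3 HeLa stable clones carrying a lamin A-EGFP splicing minigene plus DsRed2 were seeded at 600 cells/well in Opti-MEM with 2% FBS, pin-dosed and incubated 48 h at 37°C. Acumen cytometry (488 nm) gave the GFP/RFP total-intensity ratio.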
ALDH1A1 block – ALDH1A1 (human) enzyme inhibition. P00352. Purified ALDH1A1, NADH fluorescence, propionaldehyde substrate. Potency, µM (top dose mostly 75.3 µM), usual class: inhibitors. hit rate 7.3% among 220,000. AID 1030; active = well fitted inhibition curve with a large enough effect, not every such curve was filed as active; inconclusive = small, poorly fitted or top-dose-only effect, or another doubt; inactive = no such curve, though single readings can be large or run the other way
Target sequence (P00352 whole entry, looked up): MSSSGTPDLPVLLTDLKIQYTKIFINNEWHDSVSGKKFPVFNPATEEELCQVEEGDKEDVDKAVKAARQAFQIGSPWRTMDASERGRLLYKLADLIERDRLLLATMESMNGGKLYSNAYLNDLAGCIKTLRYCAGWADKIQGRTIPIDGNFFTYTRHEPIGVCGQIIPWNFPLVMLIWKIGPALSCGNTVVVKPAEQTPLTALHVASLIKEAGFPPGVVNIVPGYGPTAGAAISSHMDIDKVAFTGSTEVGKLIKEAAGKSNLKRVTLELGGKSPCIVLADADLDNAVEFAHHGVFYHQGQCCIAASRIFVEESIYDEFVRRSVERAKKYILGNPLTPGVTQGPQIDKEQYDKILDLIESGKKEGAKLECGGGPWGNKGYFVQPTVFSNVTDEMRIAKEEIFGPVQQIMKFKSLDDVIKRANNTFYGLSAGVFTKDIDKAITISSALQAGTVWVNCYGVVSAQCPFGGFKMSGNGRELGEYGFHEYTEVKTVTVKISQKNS
Luc counter – counter-screen: inhibitors of Kinase-Glo firefly luciferase. Q27757. Kinase-Glo luciferase, ATP luminescence, 8 min. Potency, µM (highest dose often 38.3 µM), hits mostly inhibitors. hit rate 0.28% among 200,000; also: nearly all actives have a fitted effect of over 60% in size
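Kinase-Glo luciferase light output from ATP and luciferin was measured with 10 uM ATP, within the enzyme's linear range. Buffer: 50 mM imidazole pH 7.2, 50 mM KCl, 7 mM MgCl2, 0.01% Tween 20, 0.05% BSA; luminescence read after 8 min at ambient temperature.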
IMPase Li cell – membrane-permeable IMPase blocker, potentiated with lithium. AID 1457. CHO-M1 cells, IP1 TR-FRET (IP-One), carbachol + lithium. hit rate 0.35% among 210,000. Potency, µM (top dose mostly 59.4 µM), most hits filed as inhibitors;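 also: IP1 builds up when IMPase is blocked and the TR-FRET signal falls; nearly all actives have a fitted effect of over 50% in size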
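Steps: plate 2000 CHO-M1 cells per well and culture 16–30 h; add compound and lithium; incubate 30 min, 37C; add d2-IP1 tracer and Eu cryptate anti-IP1 antibody in lysis buffer; read after 10 min at room temperature.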
HPGD block – blocks human HPGD enzyme activity; P15428; purified HPGD, NADH fluorescence kinetic, PGE2 substrate; Potency, µM, usual class: inhibitors; hit rate 4.3% among 150,000; AID 894; active = well fitted inhibition curve with a large enough effect, not every such curve was filed as active; inconclusive = small, poorly fitted or top-dose-only effect, or another doubt; inactive = no such curve, though single readings can be large or run the other way
Target sequence (P15428 whole entry, looked up): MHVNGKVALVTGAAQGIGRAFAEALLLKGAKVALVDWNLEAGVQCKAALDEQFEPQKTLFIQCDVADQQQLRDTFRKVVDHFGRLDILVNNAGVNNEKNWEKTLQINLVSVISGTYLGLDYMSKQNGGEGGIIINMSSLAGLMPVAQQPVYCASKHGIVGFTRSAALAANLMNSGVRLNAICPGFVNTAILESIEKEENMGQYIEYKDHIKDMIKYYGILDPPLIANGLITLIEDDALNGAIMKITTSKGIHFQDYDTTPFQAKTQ
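NADH formation kinetics: reaction with 30 uM PGE2 and 1 mM NAD+ (final), 20 nM enzyme, Tris-HCl pH 8 with Tween 20, after 15 min compound preincubation at room temperature. Fluorescence change, last versus first of five reads.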
Hits are given with their value; [ ] = remark or other dose. Shown are actives, neighbours in structure and some others; about 9% of the full set was active somewhere. Unless noted, calls follow the shape of the dose curve; as a rule, active = well fitted curve in the direction sought with a large enough effect; inconclusive = small, poorly fitted or top-dose-only effect, or another doubt; inactive = no such curve, though single readings can be large; an effect the other way counts as inactive or inconclusive.

What do the screens show for `CCn1c(Cc2cccn2C)nnc1SCC(=O)c1ccc(C)cc1`?
LMNA splice mod: inactive; ALDH1A1 block: 10µM; Luc counter: inactive; IMPase Li cell: inactive; HPGD block: inconclusive

Results for CCNc1nc(NC(C)C)nc(N(C#N)Cc2ccccc2)n1 ?
LMNA splice mod: inactive; ALDH1A1 block: 1.78µM; Luc counter: inactive; IMPase Li cell: inactive; HPGD block: inactive

Results for COc1ccc(Cn2nnnc2CN(Cc2cc3cccc(C)c3[nH]c2=O)C2CCCC2)cc1 ?
LMNA splice mod: inactive; ALDH1A1 block: inconclusive; Luc counter: inactive; IMPase Li cell: inactive; HPGD block: inactive

Results for O=C1CCCc2c1[nH]c1ccccc21 ?
LMNA splice mod: inactive; ALDH1A1 block: inactive

How did S=c1nc(C2CCCCC2)[nH][nH]1 do in these assays?
LMNA splice mod: inactive; ALDH1A1 block: inconclusive; Luc counter: inactive; IMPase Li cell: inactive; HPGD block: 14µM

Results for COc1cccc(C(=O)Nc2ccc(C(=O)OCc3cc(=O)n4cc(C)sc4n3)cc2)c1 ?
LMNA splice mod: inactive

What do the screens show for `COc1ccc(CNC(=O)C2CCN(S(C)(=O)=O)CC2)c(OC)c1`?
ALDH1A1 block: inactive; Luc counter: inactive; IMPase Li cell: inactive

What do the screens show for `Cc1cc(C)nc(-n2nc(C)cc2Nc2ccccc2)n1`?
LMNA splice mod: inconclusive; ALDH1A1 block: inconclusive; Luc counter: inactive; IMPase Li cell: inactive; HPGD block: inactive

Results for Cc1cc(C)nc(N(C#N)CC(=O)c2ccccc2)n1 ?
LMNA splice mod: inactive; ALDH1A1 block: 28.2µM; Luc counter: inactive; IMPase Li cell: inactive; HPGD block: inactive

How did NNC(=S)Nc1cc(S(=O)(=O)N2CCOCC2)ccc1N1CCOCC1 do in these assays?
LMNA splice mod: inactive; ALDH1A1 block: inactive; Luc counter: inactive; IMPase Li cell: inactive

What do the screens show for `N[C@@H](Cc1ncccn1)C(=O)O`?
ALDH1A1 block: inactive[13.5 µM]; Luc counter: inactive[7.66 µM]; IMPase Li cell: inactive; HPGD block: inactive

How did Oc1csc(Cc2nc(-c3ccccc3F)cs2)n1 do in these assays?
ALDH1A1 block: 18µM; Luc counter: inactive; IMPase Li cell: inactive

Results for CC(C)CC(=O)NC(=S)Nc1ccc(S(=O)(=O)Nc2nccs2)cc1 ?
LMNA splice mod: inactive; ALDH1A1 block: inactive; Luc counter: inactive; IMPase Li cell: inactive; HPGD block: inactive

How did CCCC1CC(=O)OC1(C)C(=O)CSc1n[nH]c(-c2ccccc2)n1 (stereo not drawn) do in these assays?
LMNA splice mod: inactive; ALDH1A1 block: 13µM; Luc counter: inactive; IMPase Li cell: inactive; HPGD block: inactive

Results for Cc1cccc(/C(N)=N/OC(=O)c2cccs2)c1 ?
LMNA splice mod: inactive[0.0737 µM]; ALDH1A1 block: inactive; Luc counter: 2.5µM; IMPase Li cell: inactive; HPGD block: 20µM

Results for CC1(C(=O)Nc2ccccc2)Cc2ccccc2C(=O)O1 (stereo not drawn) ?
LMNA splice mod: inconclusive; ALDH1A1 block: inactive; Luc counter: inactive; IMPase Li cell: inactive

How did O=c1cc(-c2ccc(O)c(-c3c(O)cc(O)c4c(=O)cc(-c5ccc(O)cc5)oc34)c2)oc2cc(O)cc(O)c12 do in these assays?
LMNA splice mod: inactive; ALDH1A1 block: inconclusive; Luc counter: inactive; IMPase Li cell: inactive; HPGD block: 14µM

What do the screens show for `CCN(CC)C(=O)COc1ccc(-c2nnc(Nc3ccc(OC)c(C(=O)NC)c3)c3ccccc23)cc1`?
ALDH1A1 block: 25µM

What do the screens show for `CC1(C)CC(=O)C2=C(C1)OC(N)=C(C#N)C21C(=O)N(Cc2ccccc2Cl)c2ccccc21` (stereo not drawn)?
LMNA splice mod: inactive; ALDH1A1 block: 2.82µM; Luc counter: inactive; IMPase Li cell: inactive; HPGD block: inactive

Results for CNC(=O)c1sc2nc(-c3ccc(OC)cc3)cn2c1C ?
LMNA splice mod: inactive; ALDH1A1 block: inactive; Luc counter: inactive; IMPase Li cell: inactive; HPGD block: inactive

Results for O=C(O)Cc1ccc(C(=O)c2ccccc2F)s1 ?
LMNA splice mod: inactive; ALDH1A1 block: 5.01µM; Luc counter: inactive; IMPase Li cell: inactive; HPGD block: 15.8µM

Results for Cn1c(-c2ccccc2)cnc1SCc1nc2ccccc2c(=O)[nH]1 ?
LMNA splice mod: inactive; ALDH1A1 block: 32µM; Luc counter: inactive; IMPase Li cell: inactive; HPGD block: inactive

What do the screens show for `CC(=O)n1nc(-c2ccco2)nc1SCc1ccccc1`?
LMNA splice mod: inactive; ALDH1A1 block: inactive; Luc counter: inactive; IMPase Li cell: inactive; HPGD block: 12.6µM

How did COC(=O)c1ncccc1SC do in these assays?
LMNA splice mod: inactive; ALDH1A1 block: inactive; Luc counter: inactive; IMPase Li cell: inactive; HPGD block: inactive

Results for Cc1ccc(-n2cc(C(=O)OCc3ccc(F)c(F)c3)c3ccccc3c2=O)cc1 ?
LMNA splice mod: inactive

How did O=[N+]([O-])c1ccc(C(O)C23CN4CN(CN(C4)C2)C3)cc1 (stereo not drawn) do in these assays?
ALDH1A1 block: inactive; Luc counter: inactive; IMPase Li cell: inactive

Results for OC(c1ccc(OCc2ccccc2)cc1)c1nnc(-c2ccccc2)o1 (stereo not drawn) ?
LMNA splice mod: inconclusive; ALDH1A1 block: inactive; Luc counter: inactive; IMPase Li cell: inactive; HPGD block: 20µM

What do the screens show for `c1ccc(CNc2nc(-c3ccoc3)nc3ccccc23)cc1`?
LMNA splice mod: inconclusive; ALDH1A1 block: 32µM; IMPase Li cell: inactive

How did NS(=O)(=O)c1ccc(NC(=O)COC(=O)c2cnc(Cl)c(Cl)c2)cc1 do in these assays?
ALDH1A1 block: 20µM

How did CN(C)C(=O)c1ccc(-c2nccc(NCc3ccccc3)n2)cc1 do in these assays?
LMNA splice mod: inconclusive; ALDH1A1 block: inconclusive; IMPase Li cell: inactive

Results for Cc1ccc(N(C(=O)Cc2cccs2)C(C(=O)NC2CCCCC2)c2ccccn2)cc1C (stereo not drawn) ?
LMNA splice mod: inactive; ALDH1A1 block: inactive; Luc counter: inactive; IMPase Li cell: inactive; HPGD block: inactive

What do the screens show for `CCc1ccc(NC(=O)Cn2nnc(C(=O)NCc3ccc(C)cc3)c2N)cc1`?
LMNA splice mod: inactive

High-throughput results from PubChem BioAssay.
